For 39 compounds, growth results are on record in PubChem BioAssay (NCI).

Structures are written as SMILES. This is part of a sample that, as a whole, favours compounds with a hit. Of some 83,000 tested, about 20% had one in any assay.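 Single-concentration screen, 48 h exposure, 96-well plates. Endpoint: percent growth. Below 10 = active.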 A number with no mark means an inactive call. Calls of active or inactive are those of the source.

The subject of the first experiment is MDA-MB-435 melanoma. The experiment is described as follows: NCI-60 one-dose screen, 48 h (100 = growth as untreated, 0 = no growth, -100 = all killed). Particulars: 10 µM unless noted.
For `Cc1ccccc1O`, the growth is 117%. Still for that read-out and setting: the figure for `O=[N+]([O-])c1ccccc1N1CCNCC1` is 103%; for `CC(=O)Nc1ccc(C=C2C(=O)NC(=O)NC2=O)cc1` it is 101%.

The next experiment deals with SW-620 colon. The experiment is described as above. Particulars: 10 µM unless noted.
Consider `ClCCN(CCCl)C(c1ccccc1)c1ccc(Cl)cc1` (stereo unspecified), for which the growth is 51.6%. `CCCCn1cc(C(=O)/C(C#N)=C/c2cc3ccccc3nc2Cl)c2cc(OC)ccc21`: the growth was 44.7%.

For the compound `CCCCNCCc1ccccn1`, the growth is 103%. As to `CC(=O)C1C(=O)N(C)C(=O)N(C)C1=O`, the growth was 103%.

As for `CC1(C)N=C(N)N=C(N)N1c1cccc(C(=O)Nc2cccc(S(=O)(=O)F)c2)c1`, the growth is 93.5%.

As for `C[C@]12CC[C@@H]3C4=C(CC[C@H]3[C@@H]1CC[C@@H]2O)CC(=O)CC4`, the growth was 102%. Take `Oc1ccccc1OB(Oc1ccccc1O)N(CCCl)CCCl`: the growth was 82.9%. As for `NC(Cc1ccc2c(c1)OCO2)c1ccc2c(c1)OCO2` (stereo unspecified), the growth was 101%. On the same count and under the same terms, as for `COc1ccc(-c2ccc(OC)c(OC)c2OC)cc1`, the figure is 11.6%; as for `CC[C@@]1(C2O[C@@H](C3O[C@@](O)(CC)[C@H](C)C[C@@H]3C)C[C@@H]2C)CC[C@H]([C@]2(C)CCC3(C[C@H](O)[C@@H](C)[C@@H]([C@H](C)[C@@H](OC)[C@H](C)C(=O)O)O3)O2)O1` (stereo partly specified), 11.3%. Take `CC1(C)N=C(N)N=C(N)N1c1ccc(CCCCc2ccc(S(=O)(=O)F)cc2)c(Cl)c1`: the growth is 17.2%. Turning to `COc1ccc(C2=NN(c3ccccc3)C(c3sc(N(CCCl)CCCl)nc3Cl)C2)cc1` (stereo unspecified), the growth was 92.5%. `N#CC1c2ccccc2C=CN1C(=O)c1ccc(N(CCCl)CCCl)cc1` (stereo unspecified): the growth is 105%.

As for `CSc1ccccc1NP1(=O)OCC(C)([N+](=O)[O-])CO1` (stereo unspecified), the growth is 101%. As for `Cc1ccc(N)cc1[As]=[As]c1cc(N)ccc1C` (stereo unspecified), the growth is -57% (active). With `C/C(=N/OC(=O)N(C)C)c1cc(Cl)ccc1Cl`, the growth is 101%. With `CCC(C)[C@H]1O[C@]2(C=C[C@@H]1C)C[C@@H]1C[C@@H](C/C=C(\C)[C@@H](OC3C[C@H](OC)C(O[C@H]4C[C@H](OC)[C@@H](O)[C@H](C)O4)[C@H](C)O3)[C@@H](C)/C=C/C=C3\CO[C@@H]4[C@H](O)C(C)=C[C@@H](C(=O)O1)[C@]34O)O2` (stereo partly specified), the growth was -72% (active).

For `CC1(C)N=C(N)N=C(N)N1c1ccc(CCCCc2ccc(S(=O)(=O)F)cc2)cc1`, the growth is 19.4%. Still for that read-out and setting: the figure for `Cc1ccc(C(=O)C2CN(C)CCC2(O)c2ccc(C)cc2)cc1` (stereo unspecified) is 105%; for `O=S(=O)(O)c1ccc(-c2ccc([As](=O)(O)O)cc2)cc1` it is 103%.

Turning to `O=C1NC(=O)C(CN2C(=O)C3(c4ccccc42)[C@H](Cl)C(=O)N3c2ccccc2)C(=O)N1` (stereo partly specified), the growth is 72.5%.

Consider `C=CCC1(CC)C(=O)NC(=S)NC1=O`, for which the growth was 101%.

Consider `C/C(=N/OC(=O)N(C)C)c1ccc(Cl)cc1Cl`, for which the growth was 106%. Same read-out and setting: the figure for `CCC[CH2][Sn]([CH2]CCC)([CH2]CCC)[O]C(=O)CC` is -84.8% (active). Take `O=C(NCc1ccc([N+](=O)[O-])cc1)Nc1ccc(S(=O)(=O)F)cc1`: the growth is 91.8%. For the compound `n1nc(-c2nonc2-c2nn[nH]n2)n[nH]1`, the growth is 107%. Regarding `CNC(=O)Oc1ccccc1-c1ccccc1`, the growth was 103%.

In the case of `CC1(C)N=C(N)N=C(N)N1c1ccc(OCCCCOc2ccc(S(=O)(=O)F)cc2)c(Cl)c1`, the growth is 13%. `CCCCOC(=O)c1ccccc1C(=O)O.CCCCOC(=O)c1ccccc1C(=O)O.[Cu+2]`: the growth was 98.8%.

In the case of `O=[N+]([O-])c1ccc2cnn(CSP(=S)(c3ccccc3)c3ccccc3)c2c1`, the growth was 31.7%. For `NC(=O)C(Cl)Cl`, the growth is 113%. For `CCN(CC)c1ccc(C=C2C(=O)NC(=S)NC2=O)cc1`, the growth was 77.9%. Take `Clc1ccc(SSC(Cl)(Cl)Cl)cc1`: the growth was 97.6%. `[O]=[Sn]([CH]1CCCCC1)[CH]1CCCCC1`: the growth is -86.8% (active). Take `ClCCN(CCCl)c1nc(Cl)c(C2CC(c3ccccc3)=NN2c2ccccc2)s1` (stereo unspecified): the growth was 86%. As for `CC(=O)C1CCC2C3CC=C4CC(OC(=O)Cc5ccc(N(CCCl)CCCl)cc5)CCC4(C)C3CCC12C` (stereo unspecified), the growth is 101%. In the case of `Cc1ccccc1O`, the growth is 112%. Still for that read-out and setting: the figure for `O=[N+]([O-])c1ccccc1N1CCNCC1` is 104%.
